# Shown are actives, neighbours in structure and some others; about 2.4% of the full set was active somewhere.
# SENP8 block-1: human SENP8 protease inhibitors, primary screen, biochemical, fluorescence, Nedd8 protein substrate, uHTS | inhibition, % at 20 µM | recombinant SENP8 | Sentrin-specific protease 8 (Homo sapiens), Q96LD8 | 360,000 compounds, 0.64% hits; in the data active = inhibition mostly above about 40%, no sharp cut-off; inactive = mostly below about 27%
# Target sequence (Q96LD8 whole entry, looked up): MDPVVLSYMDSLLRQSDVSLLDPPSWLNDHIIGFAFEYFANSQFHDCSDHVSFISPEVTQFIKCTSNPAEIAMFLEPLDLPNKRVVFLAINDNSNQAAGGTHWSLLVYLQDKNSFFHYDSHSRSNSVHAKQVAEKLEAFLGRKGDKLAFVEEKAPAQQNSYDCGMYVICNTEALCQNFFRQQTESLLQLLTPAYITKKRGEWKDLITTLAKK
# Platelet DG rel: inhibitors of platelet dense granule secretion, primary screen, cell-based, MLPCN, human platelets. human platelet-rich plasma, SFLLRN dense granule ATP release, luminescence. inhibition, %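 (compounds screened at 7.5 µM in platelet-rich plasma)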. 300,000 compounds, 0.22% hits;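 active = mean replicate score, as percent of positive control, at or above 50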
# SENP6 inh: SENP6 protease inhibitors, primary screen, biochemical, luminescence, uHTS; 330,000 compounds, 1.8% hits; Recombinant SENP6 catalytic domain, aminoluciferin luminescence; Sentrin-specific protease 6 (Homo sapiens), Q9GZR1; AID 2599, 2010; inhibition, % at 10 µM;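 active = inhibition above about 50% at the single tested dose, limit read from the data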
# SENP7 block: SENP7 protease inhibitors, primary screen, biochemical, luminescence, uHTS; Sentrin-specific protease 7 (Homo sapiens), Q9BQF6; recombinant SENP7, Z-RLRGG-aminoluciferin luminescence, 40 min; inhibition, % at 5 µM; 330,000 compounds, 1.5% hits;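 active = inhibition above about 50% at the single test dose, limit read from the data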
# Target sequence (Q9BQF6 706-1050 limits assumed): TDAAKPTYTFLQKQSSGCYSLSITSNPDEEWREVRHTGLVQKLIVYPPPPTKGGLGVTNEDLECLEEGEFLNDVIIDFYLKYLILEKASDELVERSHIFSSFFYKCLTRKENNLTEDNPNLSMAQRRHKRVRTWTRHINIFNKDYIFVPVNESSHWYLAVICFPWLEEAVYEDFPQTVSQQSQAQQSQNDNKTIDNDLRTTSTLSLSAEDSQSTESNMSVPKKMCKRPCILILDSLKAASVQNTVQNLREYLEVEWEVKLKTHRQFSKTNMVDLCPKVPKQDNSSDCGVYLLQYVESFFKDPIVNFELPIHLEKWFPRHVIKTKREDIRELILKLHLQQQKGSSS
# SENP8 block-2: SENP8 protease inhibitors, primary screen, biochemical, luminescence; purified SENP8, Z-RLRGG-aminoluciferin cleavage; Sentrin-specific protease 8 (Homo sapiens), Q96LD8; inhibition, % at 10 µM; AID 2540, 2010; 330,000 compounds, 1.2% hits; in the data active = inhibition above about 50%
# SENP8 conf: human SENP8 protease inhibitors, confirmation, biochemical, Nedd8 protein substrate, single concentration. shares compounds with SENP8 block-1. purified SENP8, Nedd8-AMC/pro-Nedd8 cleavage fluorescence, 30 min. inhibition, % at 25 µM. 1,400 compounds, 15% hits; in the data active = inhibition mostly above about 39%, no sharp cut-off; inactive = mostly below about 34%
# Hits are given with their value; – = inactive; · = not tested or not shown.
SMILES,SENP8 block-1,Platelet DG rel,SENP6 inh,SENP7 block,SENP8 block-2,SENP8 conf
N#CC(c1ccccc1)c1ccc([N+](=O)[O-])cc1 (centres undefined),–,·,·,·,·,·
O=C(CCN1CCCO1)N1CCCC(Nc2cccc(F)c2)C1 (centres undefined),–,·,·,·,·,·
CN(C)CCN(C(=O)c1ccc(N2C(=O)CCC2=O)cc1)c1nc2cc3c(cc2s1)OCO3,59,–,–,–,–,48
Oc1cc(Nc2cccnc2)cc2cccnc12,–,·,–,–,–,·
O=c1[nH]c(-c2ccccn2)nc2ccccc12,–,–,–,–,–,·
O=C(CCS(=O)(=O)c1cccc2nonc12)NCCc1ccccc1,41.4,–,–,–,–,–
CN(C)S(=O)(=O)c1ccc(NCC2COc3ccccc3O2)c([N+](=O)[O-])c1 (centres undefined),–,–,–,–,–,·
Cc1ccc(S(=O)(=O)NC(=O)Nc2ccc(N(C)C)cc2)cc1,74.6,–,–,–,–,63.8
Cc1ccc(OCCCCN2CCCC(C)C2)c([N+](=O)[O-])c1 (centres undefined),–,–,–,–,–,·
CSC(=NC#N)N1CCN(c2ccc([N+](=O)[O-])cc2)CC1,–,–,–,–,–,·
O=[N+]([O-])c1cc([N+](=O)[O-])c(Oc2cc(F)ccc2F)cc1NN1CCCCC1,55,–,–,–,–,–
CCOC(=O)C1CCN(C(=O)c2ccc(C)o2)CC1,–,·,–,–,–,·
Cc1cccc(NC(=O)CCOc2ccccc2)c1,40,–,–,–,–,–
O=C(NCCCN1CCN(c2ccccc2F)CC1)Nc1ccccc1[N+](=O)[O-],44,–,–,–,–,–
Cc1ccc(NC(=O)Cn2nc(C(=O)O)c3ccccc3c2=O)c([N+](=O)[O-])c1,–,–,–,–,–,·
COc1ccc(-c2csc(C)n2)cc1,–,–,–,–,–,·
COc1ccc(C2CC(=O)c3c(O)cc(O)cc3O2)cc1O (centres undefined),41,·,·,·,·,–
Cc1[nH]c2ccccc2c1/C=C/c1cc[n+](C)cc1,44,–,·,·,·,–
Cc1nnc(N/N=C/c2ccc(-c3ccc(Br)cc3)o2)n1N,–,–,–,–,–,·
COc1ccccc1-n1cc(CN2CCN(CC=C(C)C)C(CCO)C2)cn1 (centres undefined),–,–,–,–,–,·
Cc1cccc(NC(=O)Cc2ccc(F)cc2)c1,42,–,–,–,–,–
CCOC(=O)C1CCN(Cc2ccccn2)CC1,·,–,–,–,–,·
CN(C(=O)C1CCC(=O)N(CCc2ccc(Cl)cc2)C1)C1CCOCC1 (centres undefined),–,–,–,–,–,·
C=CCn1c(C)cc(C2=NNC(=Nc3ccc(C)cc3)SC2)c1C,–,–,–,–,–,·
O=C(O)/C=C/C(=O)Nc1ccc(O)cc1,81,–,–,–,–,–
SMILES,SENP8 block-1,Platelet DG rel,SENP6 inh,SENP7 block,SENP8 block-2,SENP8 conf
CCOc1ccccc1NC1=C(Cl)C(=O)N(Cc2ccccc2)C1=O,41,–,–,–,–,–
O=C1CC(c2ccc(O)cc2)Oc2cc(O)ccc21 (centres undefined),51.1,–,–,–,–,–
O=C(CSc1nnc(CNC(=O)c2c(F)cccc2F)o1)c1ccccc1,–,–,–,–,–,·
CNc1ncnc(Sc2ccc(Cl)cc2)c1[N+](=O)[O-],42,–,–,–,–,–
CC1C/C(=N/Nc2ccc([N+](=O)[O-])cc2[N+](=O)[O-])CC(C)(C)C1 (centres undefined),45.5,–,–,–,–,–
O=C(Nc1ccc2nc(-c3ccccc3)[nH]c2c1)c1ccco1,–,–,–,–,–,·
Cc1ccc(C(=O)C[n+]2cc(-c3ccc(C)cc3)n3c2CCCCC3)cc1,–,–,–,–,–,·
Cc1cc2nc(-c3ccc(SCc4ccc(C#N)cc4)nc3)[nH]c2cc1C,–,–,–,–,–,·
CCCOc1ccc(CCC(=O)N/N=C/c2ccco2)cc1,44,–,–,–,–,–
S=c1[nH]nc([C@@H]2C[C@H]2c2ccccc2)n1-c1ccccc1Cl,–,–,–,–,–,·
O=C(O)c1cc(-c2ccc(/C=C3/SC(=S)N(Cc4ccccc4)C3=O)o2)ccc1Cl,–,·,·,·,·,·
O=C1c2c(O)cc(O)cc2O[C@H](c2ccc(O)cc2)[C@H]1O,62,–,–,–,–,–
CC(C)[C@H](NC(=O)N1CC(=O)Nc2ccccc21)C(=O)N[C@H](Cc1c[nH]c2ccccc12)C(=O)O,44.0,–,–,–,–,–
O=C(O)c1cccc(N2C(=O)c3ccc(Oc4ccc(Cl)cc4)cc3C2=O)c1,–,–,–,–,–,·
CCOC(=O)/C(=C\c1ccc([N+](=O)[O-])o1)NC(=O)c1ccccc1,42,–,–,–,–,–
FC(F)(F)C(F)(F)C(F)(F)c1nc2nc(Cl)c(Cl)nc2[nH]1,–,·,·,·,·,·
COCc1c(C)cc(C)c(/C=N/O)c1C,47,–,–,–,–,–
COc1ccc(/C=N/NC(=O)c2ccncc2)cc1[N+](=O)[O-],–,–,–,–,–,·
O=C(NCc1ccc2c(c1)OCO2)C1CCCN1S(=O)(=O)c1ccc(Cl)cc1 (centres undefined),–,–,–,–,–,·
CCOC(=O)c1ccc(-n2c(CN3CCN(CC)CC3)nc3ccc([N+](=O)[O-])cc3c2=O)cc1,41,–,–,–,–,–
Cc1ccc(CN=Cc2[nH]c3ccc(Br)c(Cl)c3c2O)cc1,44,–,–,–,–,–
CSC1=NSC2=NC(=O)/C(=C\c3cccs3)C(=N)N12,–,–,·,·,·,·
O=C(NNc1ccccc1[N+](=O)[O-])Nc1cccc(Cl)c1,40,–,–,–,–,–
CC1=C/C(=C\C=C(C#N)C#N)N(C)c2ccccc21,49.8,–,–,–,–,–
O=C1Nc2ccccc2C1=O,44,–,–,–,–,–
SMILES,SENP8 block-1,Platelet DG rel,SENP6 inh,SENP7 block,SENP8 block-2,SENP8 conf
O=C1Nc2ccc(C(F)(F)F)cc2N2CCCC12 (centres undefined),·,–,–,–,–,·
O=C(O)CCC(=O)/C=C/c1ccccc1,–,–,–,–,–,·
Nc1ncc([N+](=O)[O-])c(Oc2ccccc2F)n1,49,–,–,–,–,–
O=S(=O)(c1ccccc1C(F)(F)F)N1C=CC(C(F)(F)F)=NCC1,41,·,·,·,·,–
Cc1cc(C)c2oc(C(=O)NC3CCS(=O)(=O)C3)cc(=O)c2c1 (centres undefined),–,–,–,–,–,·
CC1CC1C(=O)Nc1nc2ccc(Cl)cc2s1 (centres undefined),–,–,–,–,–,·
O=S(=O)(Cc1ccccc1Cl)NCCc1ccc(F)cc1,–,–,–,–,–,·

# Screens from PubChem BioAssay.
